# About 8,800 targets were measured; listed, in parts, are those with a hit and a random draw of the rest. About 0.5% of all pairs of compound and target were hits. Values without a mark were called inactive.
# Columns and labels:
# Experiment in all cases: log2 fold change, soluble protein after heating vs DMSO (PISA); higher = thermal stabilisation; K562 lysate, 10 uM; active = over 0.2 and 3.5 SD of the protein, either way, in both replicates (recomputed)
# nilotinib = compound: Cc1cn(-c2cc(NC(=O)c3ccc(C)c(Nc4nccc(-c5cccnc5)n4)c3)cc(C(F)(F)F)c2)cn1 [nilotinib]
# Method in brief: (§1)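 Pellets of K562 cells were dounce-homogenised in PBS pH 7.4 with 1 mM MgCl2, and the crude extract was held at 1 mg/mL protein for a 30 min treatment with 10 μM compound. Aliquots were heated for 3 min over 48°C-58°C and pooled before NP-40 was added to 0.5% at 4°C. The supernatant from 21,000xg for 90 min was quantified by TMTpro 16plex LC-MS/MS with channel sums equalised. Values are reported from duplicates as log-two fold change in thermal stability relative to solvent controls.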
# [1] = compound: Cc1nc(Nc2n[nH]c3c2CN(C(=O)N[C@H](CN(C)C)c2ccccc2)C3(C)C)c2sccc2n1
# Method in brief: as §1
# [2] = compound: Cc1ncc(-c2ccnc(Nc3ccc(S(C)(=O)=O)cc3)n2)n1C(C)C
# Method in brief: as §1
# tipifarnib = compound: Cn1cncc1[C@@](N)(c1ccc(Cl)cc1)c1ccc2c(c1)c(-c1cccc(Cl)c1)cc(=O)n2C [tipifarnib]
# Method in brief: as §1
# [3] = compound: NC(=O)c1cnc(N[C@@H]2CCCC[C@@H]2N)nc1Nc1cccc(-n2nccn2)c1
# Method in brief: as §1
# [4] = compound: NC1(c2ccc(-c3nc4ccn5c(=O)[nH]nc5c4cc3-c3ccccc3)cc2)CCC1
# Method in brief: as §1
# quisinostat = compound: Cn1cc(CNCC2CCN(c3ncc(C(=O)NO)cn3)CC2)c2ccccc21 [quisinostat]
# Method in brief: as §1
# [5] = compound: NC(=O)Nc1cc(-c2cccc(F)c2)sc1C(=O)N[C@H]1CCCNC1
# Method in brief: as §1
# dasatinib = compound: Cc1nc(Nc2ncc(C(=O)Nc3c(C)cccc3Cl)s2)cc(N2CCN(CCO)CC2)n1 [dasatinib]
# Method in brief: as §1
# [6] = compound: Cn1cc(-c2ccc3c(c2)CCN3C(=O)Cc2cccc(C(F)(F)F)c2)c2c(N)ncnc21
# Method in brief: as §1
# Sequence of UniProt Q9H668 (Q9H668 whole entry, looked up): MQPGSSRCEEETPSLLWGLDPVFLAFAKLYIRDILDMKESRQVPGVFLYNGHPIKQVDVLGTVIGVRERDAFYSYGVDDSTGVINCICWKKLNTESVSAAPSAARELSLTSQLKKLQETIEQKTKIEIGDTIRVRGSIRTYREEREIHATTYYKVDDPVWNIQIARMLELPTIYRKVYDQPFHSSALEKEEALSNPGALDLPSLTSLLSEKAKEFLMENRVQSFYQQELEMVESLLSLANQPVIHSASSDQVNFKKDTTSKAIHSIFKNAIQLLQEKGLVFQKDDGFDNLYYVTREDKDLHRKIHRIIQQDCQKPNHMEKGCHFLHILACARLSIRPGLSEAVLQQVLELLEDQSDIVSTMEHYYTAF
# Sequence of UniProt Q9Y2H1 (Q9Y2H1 whole entry, looked up): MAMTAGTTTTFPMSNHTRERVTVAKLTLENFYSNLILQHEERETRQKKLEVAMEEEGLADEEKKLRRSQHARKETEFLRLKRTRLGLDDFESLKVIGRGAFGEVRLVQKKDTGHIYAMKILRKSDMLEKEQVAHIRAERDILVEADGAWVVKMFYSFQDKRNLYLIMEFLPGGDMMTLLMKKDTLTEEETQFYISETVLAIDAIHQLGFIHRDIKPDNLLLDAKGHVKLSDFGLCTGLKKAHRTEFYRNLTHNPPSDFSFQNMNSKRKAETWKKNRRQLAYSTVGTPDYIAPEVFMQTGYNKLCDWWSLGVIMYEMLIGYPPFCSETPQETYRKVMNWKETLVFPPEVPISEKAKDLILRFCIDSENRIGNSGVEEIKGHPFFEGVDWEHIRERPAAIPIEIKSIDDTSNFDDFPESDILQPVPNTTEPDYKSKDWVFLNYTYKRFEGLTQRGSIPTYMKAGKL
# Sequence of UniProt Q6NXT4 (Q6NXT4 whole entry, looked up): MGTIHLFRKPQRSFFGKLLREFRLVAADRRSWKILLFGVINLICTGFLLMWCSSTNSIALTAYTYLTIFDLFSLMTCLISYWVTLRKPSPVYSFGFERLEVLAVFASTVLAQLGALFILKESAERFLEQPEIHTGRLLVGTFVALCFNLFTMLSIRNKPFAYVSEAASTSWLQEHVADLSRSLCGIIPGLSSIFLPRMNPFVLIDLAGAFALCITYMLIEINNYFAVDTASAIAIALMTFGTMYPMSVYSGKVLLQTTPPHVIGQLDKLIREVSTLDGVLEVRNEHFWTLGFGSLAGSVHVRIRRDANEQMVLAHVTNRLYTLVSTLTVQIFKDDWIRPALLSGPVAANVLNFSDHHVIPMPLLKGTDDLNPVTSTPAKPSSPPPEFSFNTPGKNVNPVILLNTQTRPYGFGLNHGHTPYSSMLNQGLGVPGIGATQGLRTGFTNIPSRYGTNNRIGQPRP
# Sequence of UniProt Q8TCT8 (Q8TCT8 whole entry, looked up): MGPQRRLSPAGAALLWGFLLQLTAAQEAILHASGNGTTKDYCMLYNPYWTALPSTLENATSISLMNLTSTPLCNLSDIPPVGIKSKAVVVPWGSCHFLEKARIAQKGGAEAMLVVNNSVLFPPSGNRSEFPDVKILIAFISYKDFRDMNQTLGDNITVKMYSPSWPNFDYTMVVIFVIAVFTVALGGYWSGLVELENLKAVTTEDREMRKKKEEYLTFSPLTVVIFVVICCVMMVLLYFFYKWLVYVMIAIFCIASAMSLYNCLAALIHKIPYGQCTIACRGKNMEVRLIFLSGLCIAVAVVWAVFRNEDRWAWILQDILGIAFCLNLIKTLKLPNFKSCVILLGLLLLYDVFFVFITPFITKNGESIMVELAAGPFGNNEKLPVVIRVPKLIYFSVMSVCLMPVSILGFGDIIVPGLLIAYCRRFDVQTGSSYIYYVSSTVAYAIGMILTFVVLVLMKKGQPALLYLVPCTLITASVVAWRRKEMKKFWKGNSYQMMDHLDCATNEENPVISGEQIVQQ
# Sequence of UniProt O60225 (O60225 whole entry, looked up): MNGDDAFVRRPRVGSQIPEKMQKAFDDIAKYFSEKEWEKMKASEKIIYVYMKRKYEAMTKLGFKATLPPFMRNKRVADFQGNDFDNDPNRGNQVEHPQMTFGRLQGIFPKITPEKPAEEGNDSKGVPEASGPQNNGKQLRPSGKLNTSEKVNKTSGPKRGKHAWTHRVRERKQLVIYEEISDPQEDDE
# Sequence of UniProt B2RUZ4 (B2RUZ4 whole entry, looked up): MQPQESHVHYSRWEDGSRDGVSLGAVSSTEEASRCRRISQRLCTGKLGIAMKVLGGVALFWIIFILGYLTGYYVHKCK
# Sequence of UniProt P35711 (P35711 whole entry, looked up): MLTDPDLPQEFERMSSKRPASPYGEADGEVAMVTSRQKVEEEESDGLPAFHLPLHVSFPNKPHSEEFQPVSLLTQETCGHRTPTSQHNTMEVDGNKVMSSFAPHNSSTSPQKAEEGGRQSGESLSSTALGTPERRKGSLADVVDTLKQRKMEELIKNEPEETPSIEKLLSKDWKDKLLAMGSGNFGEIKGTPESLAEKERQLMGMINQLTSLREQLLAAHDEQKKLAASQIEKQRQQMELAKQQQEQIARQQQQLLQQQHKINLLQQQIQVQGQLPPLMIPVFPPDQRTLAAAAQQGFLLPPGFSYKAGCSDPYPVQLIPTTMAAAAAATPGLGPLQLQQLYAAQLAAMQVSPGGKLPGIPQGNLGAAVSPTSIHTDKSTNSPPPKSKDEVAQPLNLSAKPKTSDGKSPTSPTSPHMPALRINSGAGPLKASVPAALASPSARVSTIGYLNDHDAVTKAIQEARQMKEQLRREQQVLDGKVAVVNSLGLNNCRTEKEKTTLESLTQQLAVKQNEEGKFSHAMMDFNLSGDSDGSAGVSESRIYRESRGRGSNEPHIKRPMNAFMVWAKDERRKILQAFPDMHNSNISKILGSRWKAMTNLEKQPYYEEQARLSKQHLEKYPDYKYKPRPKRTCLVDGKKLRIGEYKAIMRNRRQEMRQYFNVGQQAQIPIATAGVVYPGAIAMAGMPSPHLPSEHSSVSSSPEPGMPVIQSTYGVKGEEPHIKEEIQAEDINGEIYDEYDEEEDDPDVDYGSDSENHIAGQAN
# Sequence of UniProt O75182 (O75182 whole entry, looked up): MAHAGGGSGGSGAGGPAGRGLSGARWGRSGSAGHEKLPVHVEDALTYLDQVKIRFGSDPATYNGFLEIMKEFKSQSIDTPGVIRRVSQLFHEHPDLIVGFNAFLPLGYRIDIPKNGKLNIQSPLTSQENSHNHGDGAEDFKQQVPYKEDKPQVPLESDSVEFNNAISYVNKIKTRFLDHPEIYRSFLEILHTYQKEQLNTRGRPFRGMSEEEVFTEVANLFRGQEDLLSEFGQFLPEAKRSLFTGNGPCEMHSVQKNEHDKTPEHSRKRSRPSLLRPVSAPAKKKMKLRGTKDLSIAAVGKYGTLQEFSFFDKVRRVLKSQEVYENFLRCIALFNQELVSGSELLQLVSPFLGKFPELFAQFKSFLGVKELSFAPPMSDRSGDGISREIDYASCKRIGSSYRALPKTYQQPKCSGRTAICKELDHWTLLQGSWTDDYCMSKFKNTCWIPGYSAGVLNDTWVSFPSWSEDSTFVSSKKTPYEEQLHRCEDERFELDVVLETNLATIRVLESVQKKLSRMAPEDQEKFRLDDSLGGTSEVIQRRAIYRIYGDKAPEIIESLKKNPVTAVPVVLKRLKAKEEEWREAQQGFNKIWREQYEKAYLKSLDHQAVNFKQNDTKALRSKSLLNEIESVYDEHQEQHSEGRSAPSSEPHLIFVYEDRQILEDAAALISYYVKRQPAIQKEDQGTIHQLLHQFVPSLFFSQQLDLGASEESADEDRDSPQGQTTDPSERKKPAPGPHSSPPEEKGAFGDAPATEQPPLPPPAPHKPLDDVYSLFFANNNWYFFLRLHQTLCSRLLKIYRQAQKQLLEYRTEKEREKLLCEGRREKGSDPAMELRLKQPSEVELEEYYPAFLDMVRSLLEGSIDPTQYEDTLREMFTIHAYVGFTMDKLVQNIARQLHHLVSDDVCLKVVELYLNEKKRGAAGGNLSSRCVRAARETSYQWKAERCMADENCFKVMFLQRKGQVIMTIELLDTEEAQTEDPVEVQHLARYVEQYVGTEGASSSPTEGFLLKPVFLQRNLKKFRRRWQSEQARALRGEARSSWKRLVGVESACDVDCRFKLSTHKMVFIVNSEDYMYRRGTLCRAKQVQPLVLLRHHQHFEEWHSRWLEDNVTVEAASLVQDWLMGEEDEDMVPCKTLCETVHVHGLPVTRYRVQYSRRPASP
# Sequence of UniProt Q8IVJ1 (Q8IVJ1 whole entry, looked up): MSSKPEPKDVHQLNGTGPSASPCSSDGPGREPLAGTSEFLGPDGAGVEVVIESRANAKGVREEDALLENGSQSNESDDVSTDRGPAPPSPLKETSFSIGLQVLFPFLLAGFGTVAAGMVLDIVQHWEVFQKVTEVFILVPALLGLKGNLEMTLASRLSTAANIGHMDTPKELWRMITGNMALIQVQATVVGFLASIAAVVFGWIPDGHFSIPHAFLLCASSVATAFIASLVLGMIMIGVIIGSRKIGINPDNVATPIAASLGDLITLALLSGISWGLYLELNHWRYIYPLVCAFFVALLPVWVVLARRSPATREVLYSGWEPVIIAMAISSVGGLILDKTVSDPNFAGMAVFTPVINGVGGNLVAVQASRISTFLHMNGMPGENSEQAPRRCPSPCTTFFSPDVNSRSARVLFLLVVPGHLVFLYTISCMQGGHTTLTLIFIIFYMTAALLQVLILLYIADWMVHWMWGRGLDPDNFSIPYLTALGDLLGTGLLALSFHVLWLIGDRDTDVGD
Target,log2 fold change (nilotinib),log2 fold change [1],log2 fold change [2],log2 fold change (tipifarnib),log2 fold change [3],log2 fold change [4],log2 fold change (quisinostat),log2 fold change [5],log2 fold change (dasatinib),log2 fold change [6]
SSX5 isoform 2 (UniProt O60225),0.008,-0.018,0.064,0.061,0.026,0.15,,,,
SPPL2A (UniProt Q8TCT8),,,,,0,-0.072,-0.21,0.046,,
SLC41A1 (UniProt Q8IVJ1),-0.009,0.012,0.07,-0.02,0.014,0.055,0.23,-0.003,,
SMIM1 (UniProt B2RUZ4),0.056,0.05,0.195,0.039,-0.188,-0.418 (active),0.168,-0.055,,
SLC30A6 isoform 2 (UniProt Q6NXT4),-0.029,0.118,-0.067,-0.071,0.012,-0.096,-0.048,0.093,,
STK38L (UniProt Q9Y2H1),-0.08,0.68 (active),-0.009,0.04,,-0.046,-0.122,0.552 (active),-0.002,0.102
SZT2 (UniProt Q5T011),-0.03,0.434,0.02,-0.019,-0.009,-0.046,,,0.04,-0.122
STN1 (UniProt Q9H668),-0.149,-0.071,0.034,0.005,0.032,0.02,-0.104,0.156,,
SIN3B (UniProt O75182),1.42 (active),-0.15,0.839,0.086,,,-0.079,0.077,,
SOX5 (UniProt P35711),,,,,-0.186,-0.004,0.027,-0.03,-0.035,-0.095

# From the supplement of paper PMC10849652
